Records with an inconclusive call do not appear. Activity calls are given as the source filed them. Unless noted, calls come from the whole dose curve.
Columns and labels:
[1] = qHTS for Inhibitors of the Functional Ribonucleoprotein Complex (vRNP) of Lassa (LASV) Arenavirus: Viability assay - alamar blue signal for LASV Primary Screen (AID 1347083; calls by dose curve; tested in HEK293 reporter line; note: nearly all actives have a fitted effect of over 80% in size); details: cell viability, alamar blue fluorescence (LASV minigenome counter-screen); series mostly up to 57.5 µM
[2] = qHTS for Inhibitors of the Functional Ribonucleoprotein Complex (vRNP) of Lymphocytic Choriomeningitis Arenaviruses (LCMV): Viability assay - alamar blue signal for LCMV Primary Screen (AID 1347085; calls by dose curve; tested in HEK293 reporter line; note: nearly all actives have a fitted effect of over 80% in size); details: alamar blue viability counter-screen, LCMV vRNP screen cells; series mostly up to 57.5 µM
[3] = target: Nucleoprotein (Lymphocytic choriomeningitis virus (strain Armstrong)) (UniProt P09992); assay: qHTS for Inhibitors of the Functional Ribonucleoprotein Complex (vRNP) of Lymphocytic Choriomeningitis Arenaviruses (LCMV): LCMV Primary Screen - GLuc reporter signal (AID 1347086); details: LCMV minigenome vRNP cell assay, Gaussia luciferase reporter; series mostly up to 57.5 µM; note: nearly all actives have a fitted effect of over 70% in size
Chain of Nucleoprotein (Lymphocytic choriomeningitis virus (strain Armstrong)) (P09992 whole entry, looked up): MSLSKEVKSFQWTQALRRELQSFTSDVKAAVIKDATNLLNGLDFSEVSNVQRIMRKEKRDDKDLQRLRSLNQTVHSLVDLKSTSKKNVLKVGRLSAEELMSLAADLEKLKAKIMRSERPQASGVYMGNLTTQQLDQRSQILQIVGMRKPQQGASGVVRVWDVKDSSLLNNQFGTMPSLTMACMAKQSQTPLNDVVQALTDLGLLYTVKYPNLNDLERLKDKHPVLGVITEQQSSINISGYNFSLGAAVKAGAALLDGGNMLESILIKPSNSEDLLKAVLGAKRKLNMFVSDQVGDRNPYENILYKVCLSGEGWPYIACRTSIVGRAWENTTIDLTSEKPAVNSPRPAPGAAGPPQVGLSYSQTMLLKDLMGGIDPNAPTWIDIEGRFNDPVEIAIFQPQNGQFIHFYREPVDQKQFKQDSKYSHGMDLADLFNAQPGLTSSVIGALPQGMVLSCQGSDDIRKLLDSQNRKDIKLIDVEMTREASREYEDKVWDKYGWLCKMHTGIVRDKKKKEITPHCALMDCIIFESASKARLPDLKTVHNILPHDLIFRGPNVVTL
% is set by controls: 0 for no effect and ±100 for the full control effect.

Cc1c(C(=O)O)c(O)cc2c1C(=O)c1c(O)c([C@@H]3O[C@H](CO)[C@@H](O)[C@H](O)[C@H]3O)c(O)c(O)c1C2=O
inactive: Potency [1] | Potency [2] | Potency [3]

CCCCOC(=O)CC(CC(=O)OCCCC)(OC(C)=O)C(=O)OCCCC
inactive: Potency [1] | Potency [2] | Potency [3]

O=c1cc(O)c(Cl)c[nH]1
inactive: Potency [1] | Potency [2] | Potency [3]

Cc1c(C(=O)NCCO)[n+](=O)c2ccccc2n1[O-]
inactive: Potency [1] | Potency [2] | Potency [3]

Cc1onc(-c2ccccc2)c1C(=O)Cl
inactive: Potency [1] | Potency [2] | Potency [3]

COc1ccc2cc1Oc1cc3c(cc1OC)CC[N+](C)(C)[C@H]3Cc1ccc(cc1)Oc1c(OC)c(OC)cc3c1[C@@H](C2)[N+](C)(C)CC3
inactive: Potency [1] | Potency [2] | Potency [3]

Cn1c(=O)c2[nH]cnc2n(C)c1=O
inactive: Potency [1] | Potency [2] | Potency [3]

N#CC1(c2ccc(F)cc2)CCC(=O)CC1
inactive: Potency [1] | Potency [2] | Potency [3]

CC(=O)OCC1=C(C(=O)O)N2C(=O)[C@@H](NC(=O)Cc3cccs3)[C@H]2SC1
inactive: Potency [1] | Potency [2] | Potency [3]

CCN(CC)C(=O)c1ccc(O)c(OC)c1
inactive: Potency [1] | Potency [2] | Potency [3]

O=C1O[C@H](CO)[C@@H](O)[C@H](O)[C@H]1O
inactive: Potency [1] | Potency [2] | Potency [3]

CCCc1c(OCCCCc2nn[nH]n2)ccc(C(C)=O)c1O
inactive: Potency [1] | Potency [2] | Potency [3]

Cc1cccc(C)c1NC(=O)CC12CCCN1CCC2
inactive: Potency [1] | Potency [2] | Potency [3]

N#CCC(=O)NN
inactive: Potency [1] | Potency [2] | Potency [3]

Cn1c([N+](=O)[O-])cnc1COC(N)=O
inactive: Potency [1] | Potency [2] | Potency [3]

CCN1CCC[C@H]1CNC(=O)c1cc(S(N)(=O)=O)ccc1OC
inactive: Potency [1] | Potency [2] | Potency [3]

CC(C)(Oc1ccc(Cl)cc1)C(=O)OCCCOC(=O)C(C)(C)Oc1ccc(Cl)cc1
inactive: Potency [1] | Potency [2] | Potency [3]

C[N+](C)(C)CCOC(N)=O
inactive: Potency [1] | Potency [2] | Potency [3]

CNCc1ccccc1
inactive: Potency [1] | Potency [2] | Potency [3]

NCCCC[C@H](N[C@@H](CCc1ccccc1)C(=O)O)C(=O)N1CCC[C@H]1C(=O)O
inactive: Potency [1] | Potency [2] | Potency [3]

CCCCCN(C)CCC(O)(P(=O)(O)O)P(=O)(O)O
inactive: Potency [1] | Potency [2] | Potency [3]

Nc1nc(-c2ccccc2)c(Br)c(=O)[nH]1
inactive: Potency [1] | Potency [2] | Potency [3]

O=C1CC[C@H](C(=O)N2CCCCC2)N1
inactive: Potency [1] | Potency [2] | Potency [3]

C[C@]12C=CC(=O)C=C1CC[C@@H]1[C@@H]2C(=O)C[C@@]2(C)[C@H]1CC[C@]2(O)C(=O)CO
inactive: Potency [1] | Potency [2] | Potency [3]

Nc1ccc(C(=O)OCC(O)CO)cc1 (stereo unspecified)
inactive: Potency [1] | Potency [2] | Potency [3]

C1COC(NC(C2CC2)C2CC2)=N1
inactive: Potency [1] | Potency [2] | Potency [3]

CC(C)=CCC[C@@](C)(O)[C@H]1CC=C(C)CC1
inactive: Potency [1] | Potency [2] | Potency [3]

Cc1ncc(CO)c(CO)c1O
inactive: Potency [1] | Potency [2] | Potency [3]

O=C(OCC1(COC(=O)c2cccnc2)CCCC(COC(=O)c2cccnc2)(COC(=O)c2cccnc2)C1O)c1cccnc1
inactive: Potency [1] | Potency [2] | Potency [3]

CN1CCN(CC(=O)N2c3ccccc3C(=O)Nc3cccnc32)CC1
inactive: Potency [1] | Potency [2] | Potency [3]

COc1ccc(/C=N/NC(=O)c2ccncc2)cc1OC
inactive: Potency [1] | Potency [2] | Potency [3]

CCC(C(=O)NC(=O)NC(C)=O)c1ccccc1 (stereo unspecified)
inactive: Potency [1] | Potency [2] | Potency [3]

CC1CN(c2cc3c(cc2F)c(=O)c(C(=O)O)cn3-c2ccc(F)cc2F)CCN1 (stereo unspecified)
inactive: activity change, negative = reduced viability [1] 9.98% [at 5.82 µM] | activity change, negative = lower viability [2] 2.49% [at 5.82 µM] | activity change, negative = inhibition [3] -0.151% [at 5.82 µM]

Nc1ccc(S(N)(=O)=O)cc1
inactive: Potency [1] | Potency [2] | Potency [3]

Cc1cc(C(C#N)c2ccc(Cl)cc2)c(Cl)cc1NC(=O)c1cc(I)cc(I)c1O (stereo unspecified)
inactive: Potency [1] | Potency [2] | Potency [3]

O=C(c1ccco1)N1CCNCC1
inactive: Potency [1] | Potency [2] | Potency [3]

CC(=O)[C@H]1CC[C@H]2[C@@H]3C=CC4=CC(=O)CC[C@@]4(C)[C@@H]3CC[C@]12C
inactive: Potency [1] | Potency [2] | Potency [3]

C[C@H]1C[C@@H]2[C@H]([C@@H](O)C[C@@]3(C)[C@H]2CC[C@]3(O)C(=O)CO)[C@@]2(C)C=CC(=O)C=C12
inactive: Potency [1] | Potency [2] | Potency [3]

CN(C)CCc1c[nH]c2ccc(Cn3cncn3)cc12
inactive: Potency [1] | Potency [2] | Potency [3]

CCO/C([O-])=N/c1c[n+](N2CCOCC2)no1
inactive: Potency [1] | Potency [2] | Potency [3]

CC(C)(Oc1ccc(C2CC2(Cl)Cl)cc1)C(=O)O (stereo unspecified)
inactive: Potency [1] | Potency [2] | Potency [3]

CC(=O)CC(c1ccc([N+](=O)[O-])cc1)c1c(O)c2ccccc2oc1=O (stereo unspecified)
inactive: Potency [1] | Potency [2] | Potency [3]

C#C[C@]1(O)CC[C@H]2[C@@H]3CCC4=CC(=O)CC[C@@H]4[C@H]3CC[C@@]21CC
inactive: Potency [1] | Potency [2] | Potency [3]

NC(=O)c1ccccc1O
inactive: Potency [1] | Potency [2] | Potency [3]

CC(=O)N/N=C/c1ccc([N+](=O)[O-])o1
inactive: Potency [1] | Potency [2] | Potency [3]

COc1cc(-c2ccc(=O)[nH]n2)ccc1OC(F)F
inactive: Potency [1] | Potency [2] | Potency [3]

Cn1nnc2c(C(N)=O)ncn2c1=O
inactive: Potency [1] | Potency [2] | Potency [3]

Nc1ccc(S(=O)(=O)NC(=O)c2ccccc2)cc1
inactive: Potency [1] | Potency [2] | Potency [3]

CN=C(NC#N)NCCSCc1csc(N=C(N)N)n1
inactive: Potency [1] | Potency [2] | Potency [3]

CC[C@]12CCCN3CCc4c(n(c5ccccc45)[C@@](O)(C(=O)OC)C1)[C@@H]32
inactive: Potency [1] | Potency [2] | Potency [3]

CC(C(=O)O)c1ccc(/C=C2\CCCCC2=O)cc1 (stereo unspecified)
inactive: Potency [1] | Potency [2] | Potency [3]

O=C(O)c1ccc(S(=O)(=O)N(Cl)Cl)cc1
inactive: Potency [1] | Potency [2] | Potency [3]

CC(C(=O)O)c1ccc(C(=O)c2ccccc2)s1 (stereo unspecified)
inactive: Potency [1] | Potency [2] | Potency [3]

CO[C@]12C[C@@H](COC(=O)c3cncc(Br)c3)CN(C)[C@@H]1Cc1cn(C)c3cccc2c13
inactive: Potency [1] | Potency [2] | Potency [3]

Nc1ccc(S(=O)(=O)c2ccc(N)cc2)cc1
inactive: Potency [1] | Potency [2] | Potency [3]

CC(=O)O[C@@H]1C(=O)O[C@@H]2[C@H]1OC(=O)[C@@H]2OC(C)=O
inactive: Potency [1] | Potency [2] | Potency [3]

CC(C(=O)O)c1cccc(Oc2ccccc2)c1 (stereo unspecified)
inactive: Potency [1] | Potency [2] | Potency [3]

CCNC(=O)/C=C/c1cccc(Br)c1
inactive: Potency [1] | Potency [2] | Potency [3]

O=S(=O)(O)c1cc(I)c(O)c2ncccc12
inactive: Potency [1] | Potency [2] | Potency [3]

CNNCc1ccc(C(=O)NC(C)C)cc1
inactive: Potency [1] | Potency [2] | Potency [3]

CCCNC(C)C(=O)Nc1c(C)csc1C(=O)OC (stereo unspecified)
inactive: Potency [1] | Potency [2] | Potency [3]

O=C(O)c1cccnc1
inactive: Potency [1] | Potency [2] | Potency [3]

COc1ccc(/C(C)=C/C(=O)O)c(OC)c1
inactive: Potency [1] | Potency [2] | Potency [3]

COc1ccc(C(=O)NCc2ccc(OCCN(C)C)cc2)cc1OC
inactive: Potency [1] | Potency [2] | Potency [3]

CCCCCCCCCCCCCCCCCC(=O)OCC(O)CO (stereo unspecified)
inactive: Potency [1] | Potency [2] | Potency [3]

O=C(NCC(O)CO)c1c(I)c(C(=O)NCC(O)CO)c(I)c(N(CCO)C(=O)CO)c1I (stereo unspecified)
inactive: Potency [1] | Potency [2] | Potency [3]

CCCCCCCCCCCCCCCC(=O)NCCO
inactive: Potency [1] | Potency [2] | Potency [3]

Reference: PubChem BioAssay (NCATS)
